{"source": "the supplement of paper PMC12632987", "binders": {"B1": {"name": "GBRAP_78_6736 (protein)", "chain": "EIEELIDKALEELNRAARLAQQFPLEEQTELLDLIIDASTLLEEAEEEGFDLKLLEEALKKLKEALKLAKKLKTPLAEKLAKELEEAIKLVEKAIKLVKE"}, "B2": {"name": "GBRAP_128_3567 (protein)", "chain": "STAAAVAQARALLEAIKAGDAATRRAAAEALVALLAAADPETREAITAEILERLPELSAEDLEVLADVFRAARPAADPATAEALAEIQVEALNEREEKEE"}, "B3": {"name": "GBRAP_35_5597 (protein)", "chain": "DTDQLAVDSLIDMIEATIEGIPELPVDTLVSITNLLIKDAEELRKQLKNNVEALERIAKALEKLKEALKKHHGDNPKVQETIEKVEKAIKELKEQAKKAL"}, "B4": {"name": "GBRAP_184_5332 (protein)", "chain": "KTLEVHIENLPIEEIIKKVEEAAKKAAEEGADLLISIDASGYSIEEIIELIKKIGEIAKKYGVKNVTLGIDKEVNEEEADKLIEEADKYGIRLVLPLKDE"}, "B5": {"name": "GBRAP_184_5329 (protein)", "chain": "KTLEVHIENLPIEEIKKKVEEALKEAAAQGAALSIYIDASGYSIEEIKELIEYIGELAKKYGVKDVTLGIDKAVNEEEADILIEIADKYGIRLVLPLEDE"}, "B6": {"name": "GBRAP_83_6990 (protein)", "chain": "KEKITVAANGDDIEEAAEIVIDLTKEEGYEVDVEIIATKEDWEKVLEMVERLAEAGIETDITVLAEGITEEEAKEKQKELEEIAKEHGVNINVKVYAIEP"}, "B7": {"name": "GBRAP_83_6970 (protein)", "chain": "MEKVDVVTTPDHVEEAAEAARDLAEEEGYEVTVILVGSPEEVLKSAEIVAEKLKDIKNVSIRAAVRGVRKEEAEKTKKKLEEIGKKYGLKVEFDAELIEE"}, "B8": {"name": "GBRAP_106_2555 (protein)", "chain": "SEEEKFEKLIKESREEAEKEIADTRAWLAARRDQLTPEEIRAIETYTKKYLVAKILHKAIEAGFITKEEAEEILKEALSKTDFTPEEAVKFTLEKIKELY"}, "B9": {"name": "GBRAP_160_4809 (protein)", "chain": "MEKAEKLLEEARKDLLETAEASKDLPIEDRARLLEAEGYTSILDFEEELNISDETEEKLAQVVDDLVATLLANPDLSDEEVLALVEEAAEKMKEIVKEEV"}, "B10": {"name": "GBRAP_160_4810 (protein)", "chain": "KEKAEKLMEEARKDLLETAEASADLPIEDRARLLEAEGYTSILDFEEELNISDETEEELDEVVDDLVARLLANPDLSREEVLALVEEAVERMKEIVEKEV"}, "B11": {"name": "GBRAP_74_6512 (protein)", "chain": "MEELLAKLKEAAEAKDVDKLVALALEIAETGDKETIEKAAEIVVAFVEANLDTLTPEELEKLSDALATLADKLMELGGDSEVVNRVAETAVALEKKLLAL"}, "B12": {"name": "GBRAP_52_5860 (protein)", "chain": "MVEEALEKLRKAVEAMKAGKEEEAEKILKEIVENFDEETILAAAEAFAKEMATATPEEAEAAFRTAEMLGKILEEAGFDEEVVTLIEDTIGAAVARVEAA"}, "B13": {"name": "GBRAP_139_3742 (protein)", "chain": "SEMEKKVEEAAKKVAELKDDPEAVADYLTETIASVDEETAEKIARAAVEVLADLPVEERLALDDLILDKLEEAGVDEDKITIVEAELNGGLARHAYAEEL"}, "B14": {"name": "GBRAP_139_3708 (protein)", "chain": "SALEEKVAEAKELTKETLENPEESIKKIVELLLSVSEEDLEVVVKAIAETLSEFPLDTAEELADKLLEEVKKRSKDEDKVNIVEAVLNGALARKAYEEEL"}, "B15": {"name": "GBRAP_80_6860 (protein)", "chain": "DEARLAAARARLKALLPEAAALIDEVVAIAKELGVPNADIADLLDALAELAEVDPELAKELLEELLEDLREEKEAGDAENALATVRGYAGEALMEAEELE"}, "B16": {"name": "GBRAP_95_7064 (protein)", "chain": "EEDLEIAEDLIDTAEDLVEIGLYEQAARAAKAAVEELKEIGYTGELALRAAEVLVKVAEATGNEEAAELAKEVLEEIRKAGGDEKKIEELEKRLEKALKK"}, "B17": {"name": "GBRAP_52_6171 (protein)", "chain": "SAEKARKMAEELLEAIKAGDEEKVKKILEEIAKNYTDEEIAAMLREVAKRVPSLSPEDQERVVEAALELEDIAVKAGHDENVLQIEVARVAAAAYDALQA"}, "B18": {"name": "GBRAP_53_6396 (protein)", "chain": "AEKEIKEGLKELEALIKRVKADPTLDPKEVAKEASALFKALVAAGAPEEELVKLAKELAEAVKAKGLGVEVSTALAKAAAEAGAEEVQYVFTEAAVEDLE"}, "B19": {"name": "GBRAP_160_4238 (protein)", "chain": "SEEIEKLREEITDEAELLLDVLLESPKSQWPAYARAFAGDIVQIVEENENVSDETEEKVAELADEMVAELVAARDASPEELAALLERFVERIVKTVEEGV"}}, "note": "Whole data set: some 4,500 sequences, median “median log2 fold change of GCK-ALFA target abundance (FLAG IP / Myc IP barcode read proportion)” near 0.078, cut for the lowest 2% near -0.6. The entries come from a sample that favours the lowest values as a whole."}
{"molecular_target": "GABARAP, O95166", "sequence (O95166 whole entry, the tested form may be a part)": "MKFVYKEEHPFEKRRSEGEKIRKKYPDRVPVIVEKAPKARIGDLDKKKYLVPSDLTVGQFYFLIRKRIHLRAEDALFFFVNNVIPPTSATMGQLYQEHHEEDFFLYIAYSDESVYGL", "assay": "median log2 fold change of GCK-ALFA target abundance (FLAG IP / Myc IP barcode read proportion) (log2 ratio); each designed protein is fused to an ALFA-tag nanobody in HEK293 cells to bring the named protein to FLAG-tagged glucokinase (GCK); Myc marks an untargeted standard; higher = target protein stabilised (more abundant)", "conditions": "target protein: 3xFLAG-MCP-GCK-ALFA reporter; HEK293 landing pad (RPLP)", "protocol": "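LABEL-seq trans screen in HEK293 landing-pad cells. Each de novo designed 100-aa effector handle, binding the indicated effector (E3 ligase, DUB or autophagy protein), is fused to a constant NbALFA target handle and induced with 2 ug/mL doxycycline. A FLAG-MCP-GCK-ALFA target and a Myc-MCP standard reporter were transfected, and after 48 h circRNA barcodes were recovered by anti-FLAG and anti-Myc IP and sequenced. The value is the median across barcodes (at least 3 per design) of log2(FLAG/Myc read-proportion ratio), with the two transfection replicates pooled. Negative values mean degradation and positive values mean stabilisation of the target.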"}
{"binder": "B1", "median log2 fold change": -0.0442}
{"binder": "B2", "median log2 fold change": 0.197}
{"binder": "B3", "median log2 fold change": 0.00193}
{"binder": "B4", "median log2 fold change": -0.598}
{"binder": "B5", "median log2 fold change": -0.086}
{"binder": "B6", "median log2 fold change": -0.0785}
{"binder": "B7", "median log2 fold change": 0.197}
{"binder": "B8", "median log2 fold change": -0.507}
{"binder": "B9", "median log2 fold change": -0.35}
{"binder": "B10", "median log2 fold change": -0.669}
{"binder": "B11", "median log2 fold change": 0.23}
{"binder": "B12", "median log2 fold change": 0.165}
{"binder": "B13", "median log2 fold change": 0.187}
{"binder": "B14", "median log2 fold change": 0.163}
{"binder": "B15", "median log2 fold change": -0.593}
{"binder": "B16", "median log2 fold change": 0.373}
{"binder": "B17", "median log2 fold change": -0.631}
{"binder": "B18", "median log2 fold change": 0.274}
{"binder": "B19", "median log2 fold change": -0.458}
